PubChem BioAssay AID2320 (National Center for Advancing Translational Sciences (NCATS), 2010)
Results filed as inconclusive are left out. Calls of active or inactive are those of the source. Calls come from the whole dose curve.

Test: A qHTS for Small Molecule Inhibitors of Shiga Toxin (Confirmatory); note: nearly all actives have a fitted effect of over 75% in size
Details: Cell-based Shiga toxin protection reporter assay; series mostly up to 38.3 µM
Potency is the fitted concentration of half-maximal effect.

Question: For `Cc1ccc(N/C(C(Cl)=C(Cl)Cl)=C(/Cl)[N+](=O)[O-])c(C)c1`, which Potency is on record?
Answer: inactive

Question: Which Potency does the source give for `Cc1ccc(NC(=O)C(C)N=C2NS(=O)(=O)c3ccccc32)cc1` (stereo not drawn) here?
Answer: 0.0005 µM (active)

Question: Which Potency does the source give for `NC(=O)[C@@H]1CCCN1C(=O)c1ccc2nc(Cc3cccc(Cl)c3)oc2c1` here?
Answer: inactive

Question: Which Potency does the source give for `O=C(/C=C/C#Cc1cccc(NS(=O)(=O)c2ccccc2)c1)NO` here?
Answer: 11.3 µM (active)

Question: Which Potency does the source give for `Cc1cc(Cl)ccc1NC(=O)CN1CCC(C(O)(c2ccccc2)c2ccccc2)CC1` here?
Answer: inactive

Question: Which Potency does the source give for `O=C(CCS(=O)(=O)c1cccs1)Nc1ccc(C(=O)NCc2cccs2)cc1` here?
Answer: inactive

Question: For `COC(=O)c1c(NC(=O)c2ccn(C)n2)sc2c1CCC2`, which Potency is on record?
Answer: 2.83 µM (active)

Question: With `CNC(=O)CSc1nnc(-c2cc(C)cc(C)c2)o1` as the molecule, how does the Potency read?
Answer: inactive

Question: Which Potency does the source give for `CCOC(=O)Cc1csc(NC(=O)CSc2ncnc3c2cnn3-c2ccc(OC)cc2)n1` here?
Answer: 5.04 µM (active)

Question: For `Cc1nc(N2CCN(C(=O)c3ccco3)CC2)nc2c1C(=O)CCC2`, which Potency is on record?
Answer: 6.34 µM (active)

Question: With `COC(=O)c1ccc(C)c(NC(=O)CCSc2ccc(Cl)cc2)c1` as the molecule, how does the Potency read?
Answer: inactive

Question: With `Cc1nonc1OCCCNc1ccc([N+](=O)[O-])cc1Cl` as the molecule, how does the Potency read?
Answer: 12.6 µM (active)

Question: For `CC1CC(C)CN(C(=O)C(NS(=O)(=O)c2ccc(Br)s2)c2ccccc2)C1` (stereo not drawn), which Potency is on record?
Answer: 2.25 µM (active)

Question: With `COc1ccc(C(=O)CSc2nnc(C(CO)NC(=O)c3ccc(OC)cc3)n2C)cc1` (stereo not drawn) as the molecule, how does the Potency read?
Answer: inactive

Question: With `COc1ccccc1NC(=O)Nc1cc(F)ccc1F` as the molecule, how does the Potency read?
Answer: 20 µM (active)

Question: Which Potency does the source give for `O=C(Nc1ccc2oc(-c3ccccc3)nc2c1)c1ccc2c(c1)OCCO2` here?
Answer: 14.2 µM (active)

Question: With `CS(=O)(=O)N(CC(=O)Nc1ccccc1Sc1ccccc1)C1CCCCC1` as the molecule, how does the Potency read?
Answer: inactive

Question: Which Potency does the source give for `NS(=O)(=O)c1cc(C(=O)NCC2CCCCC2)ccc1Cl` here?
Answer: inactive

Question: With `O=C(NCCc1c[nH]c2ccccc12)C(F)(F)F` as the molecule, how does the Potency read?
Answer: inactive

Question: With `COc1ccc(N(CCC#N)S(=O)(=O)c2ccc(Cl)cc2)cc1` as the molecule, how does the Potency read?
Answer: inactive

Question: Which Potency does the source give for `Cc1cc(N2CCCCCC2)nc(-c2ccccc2O)n1` here?
Answer: 17.9 µM (active)

Question: Which Potency does the source give for `CC[N+](CC)(CCO)CCCN1C(=O)C2CC=C(Cl)CC2C1=O` (stereo not drawn) here?
Answer: inactive

Question: With `O=C(O)c1ccn(Cn2cnc3ccccc32)n1` as the molecule, how does the Potency read?
Answer: inactive

Question: With `CC1CCC/C=C/C2CC(O)CC2C(O)/C=C/C(=O)O1` (stereo not drawn) as the molecule, how does the Potency read?
Answer: 0.565 µM (active)

Question: With `c1cc2c(cc1Cn1cnnn1)OCO2` as the molecule, how does the Potency read?
Answer: inactive

Question: Which Potency does the source give for `CC(C)(C)C(=O)Cn1ncc(N2CCOCC2)c(Br)c1=O` here?
Answer: 22.5 µM (active)

Question: For `O=C(NCCN1C(=O)S/C(=C\c2ccc(Cl)cc2)C1=O)c1ccc(F)c(S(=O)(=O)N2CCOCC2)c1`, which Potency is on record?
Answer: 6.34 µM (active)

Question: For `CCCCC1(C)Nc2ccccc2-c2nc3ccccc3n21` (stereo not drawn), which Potency is on record?
Answer: 12.6 µM (active)

Question: Which Potency does the source give for `Nc1cc(N)nc(SCC(=O)Nc2ccc(Br)cc2Cl)n1` here?
Answer: 11.3 µM (active)

Question: For `COc1ccccc1N(CCC#N)C(=O)CSc1nc(-c2ccccc2)cn1N`, which Potency is on record?
Answer: inactive

Question: Which Potency does the source give for `O=C(CCN1C(=O)c2cccc3cccc(c23)C1=O)NC1CCS(=O)(=O)C1` (stereo not drawn) here?
Answer: inactive

Question: With `CNC(=O)c1cccn(Cc2ccc(C(F)(F)F)cc2)c1=O` as the molecule, how does the Potency read?
Answer: 0.1 µM (active)

Question: With `COC(=O)c1ccc(-c2ncc(-c3cccc4ccccc34)o2)cc1` as the molecule, how does the Potency read?
Answer: 7.11 µM (active)

Question: With `O=C(O)C1CCCCC1C(=O)Nc1ccc(-c2ccccc2)cc1` (stereo not drawn) as the molecule, how does the Potency read?
Answer: 10 µM (active)

Question: With `Cc1cc(C)c2c(n1)SCC(=O)N2CC(=O)Nc1ccc(C)c(C)c1` as the molecule, how does the Potency read?
Answer: 0.449 µM (active)

Question: For `O=C(/C=C/Nc1ccc(F)cc1F)c1ccco1`, which Potency is on record?
Answer: 0.225 µM (active)

Question: With `Cn1c(=O)c2ncn(CC(=O)NCCOc3ccccc3)c2n(C)c1=O` as the molecule, how does the Potency read?
Answer: inactive

Question: Which Potency does the source give for `Cc1cccc(NC(=O)CCN2C(=O)c3ccccc3S2(=O)=O)c1C` here?
Answer: 20 µM (active)
